Bioassay records (PubChem)
In the library only some 7.2% were active in any assay of this set; here they are far more common.
Mot1-301 SUMO – inhibitors of SUMOylation pathway: yeast Mot1-301 growth rescue; S. cerevisiae Mot1-301 growth rescue, ATP luminescence, 38.5C; percent above DMSO median, 100 means doubled; 320,000 tested, 1% active; growth rescue, % at 18.8 µM;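 active = every valid replicate shows activation above 250% relative to neutral control wells; inactive = the rest, any valid replicate at or below 250%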
Bfl-1 A1 inh – inhibitors of the anti-apoptotic protein A1, read as caspase activation | MEF A1-2A-BIM cells, Caspase-Glo 3/7 luminescence, 3 h; percent of clofoctol response, vehicle zero | 330,000 tested, 0.066% active | AID 2462 | caspase activation, % (no concentration beside the values);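 active = over half of replicate activation scores above 10%, or exactly half above 10 with the replicate mean above 10; inconclusive = replicate mean below 10 yet half the replicates above 10; inactive = over half of replicates below 10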
Efflux pump mplx – inhibitors of Candida antifungal efflux pumps expressed in yeast; S. cerevisiae Candida pump triplex, Nile Red efflux; inhibition, % at 10 µM; 330,000 tested, 0.44% active;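 active = plate passing quality check with inhibition over a set limit, or well fluorescence over plate mean plus 4 SD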;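 note: Nile Red retained in pooled yeast measured as flow cytometry median fluorescence; higher means more Nile Red kept so more efflux inhibition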
ALR H2O2 inh – blocks human ALR sulfhydryl oxidase activity; purified ALR, DTT oxidation, H2O2 HRP-luminol luminescence; inhibition, % (test concentration not listed); 290,000 tested, 3.8% active; AID 485317;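 active = mean replicate inhibition above about 79%, with every replicate also reaching it, limit read from the data; inconclusive = only one of the two criteria met; inactive = mean below limit and not every replicate reaching it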
VLA-4 inh – inhibition in a human VLA-4 binding assay | 330,000 tested, 0.2% active | VLA-4 expressing cells, ligand binding flow cytometry | inhibition, % (about 7 µM as worked out from the volumes in the protocol) | P13612; in the data active = inhibition above about 50%
AHR act – activates the human aryl hydrocarbon receptor. activation, % at 5 µM. 320,000 tested, 2.5% active. P35869. AHR-responsive luciferase reporter cells, luminescence; in the data active = activation above about 47%
Target sequence (P35869 whole entry, looked up): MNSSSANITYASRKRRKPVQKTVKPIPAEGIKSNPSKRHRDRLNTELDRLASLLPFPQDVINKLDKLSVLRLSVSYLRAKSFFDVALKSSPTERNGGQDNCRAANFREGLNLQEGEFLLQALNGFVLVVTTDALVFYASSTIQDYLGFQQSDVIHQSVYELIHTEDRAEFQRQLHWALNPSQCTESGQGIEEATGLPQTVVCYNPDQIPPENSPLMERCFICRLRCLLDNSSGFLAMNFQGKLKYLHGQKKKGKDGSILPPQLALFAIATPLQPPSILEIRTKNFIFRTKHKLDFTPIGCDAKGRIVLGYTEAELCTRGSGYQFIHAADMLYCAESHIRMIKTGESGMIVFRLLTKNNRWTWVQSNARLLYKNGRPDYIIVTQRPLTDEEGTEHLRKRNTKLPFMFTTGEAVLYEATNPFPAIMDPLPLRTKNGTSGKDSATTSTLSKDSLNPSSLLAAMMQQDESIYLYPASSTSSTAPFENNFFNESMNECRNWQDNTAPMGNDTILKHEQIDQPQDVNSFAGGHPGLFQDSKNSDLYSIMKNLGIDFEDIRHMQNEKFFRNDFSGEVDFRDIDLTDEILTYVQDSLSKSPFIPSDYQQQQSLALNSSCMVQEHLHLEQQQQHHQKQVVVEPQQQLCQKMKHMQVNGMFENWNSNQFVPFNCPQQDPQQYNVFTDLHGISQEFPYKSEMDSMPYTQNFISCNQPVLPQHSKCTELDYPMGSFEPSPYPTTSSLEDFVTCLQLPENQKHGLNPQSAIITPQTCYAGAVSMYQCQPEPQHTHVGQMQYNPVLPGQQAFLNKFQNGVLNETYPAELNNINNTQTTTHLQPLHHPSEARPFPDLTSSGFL
Hits are given with their value; n = inactive; u = inconclusive; x = not tested or not shown; + = active, no number.

SMILES	Mot1-301 SUMO	Bfl-1 A1 inh	Efflux pump mplx	ALR H2O2 inh	VLA-4 inh	AHR act
COc1ccc(-c2csc(Nc3ncccc3C)n2)cc1OC	n	n	n	n	n	n
O=C(N1CCC(n2nc(-c3ccccc3)oc2=O)CC1)C1(c2ccc(Cl)cc2)CC1	n	n	n	n	n	n
O=S(=O)(c1ccc(Br)cc1)N1CCN(Cc2ccco2)CC1	n	n	n	n	n	n
Cc1csc(NC(=O)c2ccc3c(=O)n4c(nc3c2)CCCCC4)n1	n	n	n	n	n	n
C=CCNc1nc(N)c(C(=C(C#N)C#N)c2ccc(Br)cc2)s1	n	n	n	x	n	57
O=C(COC(=O)c1ccc(Cl)nc1)NCCC1=CCCCC1	n	n	n	88	n	n
COc1ccc(CN(CC2CCC(C(=O)O)CC2)C(=S)Nc2cccc(C)c2)cc1 (stereo not drawn)	n	n	n	n	n	n
CCN(CC)CCN1C(=O)C(=O)/C(=C(/O)c2cnn(-c3ccccc3)c2C)C1c1cccnc1 (stereo not drawn)	n	n	n	n	n	n
O=C1C=C(Nc2ccccc2C(=O)O)c2ccccc2C1=O	n	n	n	x	n	52
O=C(O)c1cc(N/N=C/c2ccc3c(c2)OCCO3)ccc1Cl	n	n	n	93.1	n	n
O=C(CSc1ncnc2ccccc12)c1ccco1	n	n	n	99.2	n	n
CCOC(=O)C1(C)C=C(Nc2ccc(O)cc2)C(=O)N1c1ccc(O)cc1 (stereo not drawn)	n	n	n	100	n	n
N#CC(C#N)=C1CCc2ccccc2N1	n	n	n	x	n	n
COc1cc(/C=N/NC(=O)C(C)Nc2n[nH]c(=O)[nH]c2=O)ccc1O (stereo not drawn)	n	n	n	99	n	n
O=C(C1=C(O)C(=O)N(CCCN2CCOCC2)C1c1ccc(Cl)cc1)c1cc2ccccc2o1 (stereo not drawn)	n	n	n	92.0	n	n
O=C(O)c1ccc2noc(-c3ccccc3)c2c1	n	n	n	n	n	n
Nc1ccc2nc(SCC(=O)c3ccccc3)sc2c1	n	n	n	n	n	49
O=C1NC(=Nc2ccccc2)S/C1=C\c1cccn1-c1ccccc1	x	n	n	n	n	n
S=C(NCc1ccccc1)NCc1ccccc1Cl	n	n	n	n	n	x
COCCNc1c(-c2ccc(OC)cc2)nc2ccc(Cl)cn12	n	n	n	99	n	n
Cc1nc2ccccn2c1C(=O)N/N=C/c1ccccc1	n	n	n	x	n	n
COc1ccc(NC(=O)CSc2nc(C)cc(C(F)(F)F)n2)cc1	n	n	n	n	n	n
COc1ccc(NC(=O)c2cc3cc(C)ccc3n2C)c(OC)c1	n	n	n	n	n	59
CC(C)(C)C(=O)/C(=C/c1ccc(Cl)cc1)n1cncn1	n	n	n	n	n	x
O=[N+]([O-])c1ccc2nc(CCCc3nc4ccc([N+](=O)[O-])cc4[nH]3)[nH]c2c1	n	n	n	n	n	n
SMILES	Mot1-301 SUMO	Bfl-1 A1 inh	Efflux pump mplx	ALR H2O2 inh	VLA-4 inh	AHR act
Cn1ncc(Cl)c1C(=O)Nc1ccc(CN2CCCCC2)cc1	n	n	n	n	n	76
CCCC(C)C(=O)Nc1ccncc1 (stereo not drawn)	n	n	n	n	n	n
COc1cc(/C=N/NC(=O)Cn2cnc3c2c(=O)n(C)c(=O)n3C)ccc1O	n	n	n	100	n	n
CN1CCN(c2ccc(NC(=S)NC(=O)/C=C/c3ccco3)cc2)CC1	n	n	n	81	n	n
CN(C)C(=C(C#N)C#N)N1CCN(c2ccc(Cl)c(Cl)c2)CC1	n	n	n	x	n	62
CCOc1cc(Cl)c(S(=O)(=O)NCCCn2ccnc2)cc1Cl	356	n	n	n	n	n
CCCOc1ccc(-c2csc(N)n2)cc1[N+](=O)[O-]	n	n	n	99	n	n
COc1ccc(C2c3[nH]c4ccccc4c3C[C@H]3C(=O)N(c4ccccc4C(=O)N4CCC[C@H]4C(=O)O)C(=O)N23)cc1 (stereo partly drawn)	n	n	n	98	n	n
CCN=c1scc(-c2cccs2)n1/N=C/c1cc(OC)ccc1O	n	n	n	x	n	n
COc1ccc(N2C(=O)CC(Sc3nc4ccccc4s3)C2=O)cc1OC (stereo not drawn)	n	n	n	97	n	n
CSC(=O)CC(=O)NC(=O)c1ccccc1	n	n	n	97	n	n
CSCCC(NC(=O)c1ccccc1)C(=O)N1CC(C)OC(C)C1 (stereo not drawn)	n	n	n	n	n	n
Cc1nn(-c2nc3ccccc3[nH]2)c(=O)c2ccccc12	n	n	n	n	n	n
O=C1C(C2=NC(c3ccccn3)C3C(=O)N(c4ccccc4)C(=O)C23)=C(O)c2ccccc21 (stereo not drawn)	n	n	n	n	n	n
CCOC(=O)CN1CC23C=CC(O2)C(C(=O)Nc2ccc4c(c2)OCO4)C3C1=O (stereo not drawn)	n	n	n	n	n	70
O=C(Cc1c(Sc2ccccc2)c2ccccc2n1Cc1ccccc1)NCCO	n	n	n	n	n	n
COc1ccc(CCNC(=O)c2cc(-c3cc(C)ccc3O)n[nH]2)cc1OC	n	n	n	96	n	n
CCN(CC)c1ccc(C=Nc2ccc(C)cc2)c(O)c1	n	n	n	n	n	n
Cc1cc(=O)[nH]c2c(C)cc(S(=O)(=O)Nc3ccc(O)cc3)cc12	n	n	n	99.1	n	n
Cc1oc(-c2ccc(Cl)cc2)nc1CS(=O)CC(=O)NC1CC1 (stereo not drawn)	n	n	n	99	n	n
Cc1cccc(NC(=O)C2c3ccccc3Oc3ccccc32)n1	n	n	n	n	n	n
COc1cc(C(c2c(C(=O)O)[nH]c3ccccc23)c2c(C(=O)O)[nH]c3ccccc23)ccc1OCc1ccccc1	n	n	n	n	n	n
COc1ccc(C)cc1NS(=O)(=O)c1ccc(NC(=O)CN(c2cc([N+](=O)[O-])ccc2C)S(C)(=O)=O)cc1	n	n	n	n	n	48
Nc1ccc(O)c(C(=O)O)c1	n	n	n	n	51	n
Cc1sc(NC(=O)c2ccco2)nc1-c1ccc2c(c1)CC(C)N2C(=O)C1CC1 (stereo not drawn)	n	n	n	n	n	n
SMILES	Mot1-301 SUMO	Bfl-1 A1 inh	Efflux pump mplx	ALR H2O2 inh	VLA-4 inh	AHR act
COc1cc(NC(=O)c2cccnc2)c(OC)cc1NC(=O)c1ccc(Br)cc1	n	n	n	x	n	n
COc1ccc(CNc2ncc(-c3cccc([N+](=O)[O-])c3)n2C)c(OC)c1OC	n	n	n	98	n	n
CCOc1ccccc1/C=N/NC(=O)c1cccc(S(=O)(=O)N(CC)CC)c1	n	n	n	n	n	n
CCNc1nc(NCC)n2c(SCC(=O)Nc3ccc(NC(C)=O)cc3)nnc2n1	n	n	n	98	n	n
COc1cccc(-c2nc(CCl)cs2)c1	n	n	n	99.1	n	n
CNC(=O)Nc1cccc(C(F)(F)F)c1	n	n	n	n	n	n
O=C(N/N=C/c1ccc(OC(F)F)cc1)c1ccc(CSc2nc3ccccc3[nH]2)cc1	n	n	n	n	n	n
